Reference: PMC5540273 (PLoS ONE, 2017)

Key:
Settings in all cases: concentration: 1 μM, replicates: in singlicate; n = 1
[1] = tested on: MARK3
[2] = tested on: MARK4
[3] = tested on: MAST1
[4] = tested on: T1, MEK1
T1 construct: gene MAP2K1

[5] = tested on: T2, MEK2
T2 construct: gene MAP2K2

[6] = tested on: T3, MEK3
T3 construct: gene MAP2K3

[7] = tested on: T4, MEK4
T4 construct: gene MAP2K4

[8] = tested on: T5, MEK5
T5 construct: gene MAP2K5

[9] = tested on: T6, MEK6
T6 construct: gene MAP2K6

[10] = tested on: MELK
[11] = tested on: MERTK
[12] = tested on: MET
[13] = tested on: T7, MINK
T7 construct: gene MINK1

[14] = tested on: MKK7
[15] = tested on: MKNK1
[16] = tested on: MKNK2
[17] = tested on: T8, MLCK
T8 construct: gene MYLK3

[18] = tested on: T9, MLK1
T9 construct: gene MAP3K9

[19] = tested on: MLK2
[20] = tested on: MLK3
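Note: KINOMEscan kinase panel screen.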

Structure (SMILES): C[C@@H]1CCN(C(=O)CO)C[C@@H]1N(C)c1ncnc2[nH]ccc12
- %Inh [1]: 0%
- %Inh [2]: 0%
- %Inh [3]: 5%
- %Inh [4]: 0%
- %Inh [5]: 0%
- %Inh [6]: 0%
- %Inh [7]: 0%
- %Inh [8]: 12%
- %Inh [9]: 3%
- %Inh [10]: 0%
- %Inh [11]: 0%
- %Inh [12]: 0%
- %Inh [13]: 0%
- %Inh [14]: 0%
- %Inh [15]: 0%
- %Inh [16]: 0%
- %Inh [17]: 14%
- %Inh [18]: 0%
- %Inh [19]: 35%
- %Inh [20]: 8%

Structure (SMILES): CCc1nc(-c2cccc(C)c2)c(-c2ccnc(NC(=O)c3ccccc3)c2)s1
- %Inh [1]: 0%
- %Inh [2]: 28%
- %Inh [3]: 25%
- %Inh [4]: 5%
- %Inh [5]: 2%
- %Inh [6]: 7%
- %Inh [7]: 4%
- %Inh [8]: 54%
- %Inh [9]: 0%
- %Inh [10]: 22%
- %Inh [11]: 3%
- %Inh [12]: 2%
- %Inh [13]: 61%
- %Inh [14]: 0%
- %Inh [15]: 0%
- %Inh [16]: 8%
- %Inh [17]: 0%
- %Inh [18]: 0%
- %Inh [19]: 16%
- %Inh [20]: 0%

Structure (SMILES): Clc1cc(Nc2ncnc3cc[nH]c23)ccc1OCc1ccccn1
- %Inh [1]: 5%
- %Inh [2]: 4%
- %Inh [3]: 45%
- %Inh [4]: 17%
- %Inh [5]: 23%
- %Inh [6]: 19%
- %Inh [7]: 11%
- %Inh [8]: 76%
- %Inh [9]: 17%
- %Inh [10]: 0%
- %Inh [11]: 0%
- %Inh [12]: 4%
- %Inh [13]: 33%
- %Inh [14]: 5%
- %Inh [15]: 35%
- %Inh [16]: 22%
- %Inh [17]: 0%
- %Inh [18]: 0%
- %Inh [19]: 2%
- %Inh [20]: 0%

Structure (SMILES): COc1cc2c(Nc3cccc(NC(=O)c4ccccc4)c3)ncnc2cc1OCCCN1CCOCC1 [GSK223810]
- %Inh [1]: 0%
- %Inh [2]: 22%
- %Inh [3]: 0%
- %Inh [4]: 0%
- %Inh [5]: 3%
- %Inh [6]: 7%
- %Inh [7]: 4%
- %Inh [8]: 80%
- %Inh [9]: 0%
- %Inh [10]: 15%
- %Inh [11]: 20%
- %Inh [12]: 1%
- %Inh [13]: 0%
- %Inh [14]: 0%
- %Inh [15]: 23%
- %Inh [16]: 9%
- %Inh [17]: 0%
- %Inh [18]: 0%
- %Inh [19]: 23%
- %Inh [20]: 13%

Structure (SMILES): Clc1ccc(-c2cc(-c3c[nH]nc3-c3ccccn3)ccn2)cc1 [GW681251]
- %Inh [1]: 0%
- %Inh [2]: 0%
- %Inh [3]: 0%
- %Inh [4]: 39%
- %Inh [5]: 0%
- %Inh [6]: 0%
- %Inh [7]: 2%
- %Inh [8]: 0%
- %Inh [9]: 0%
- %Inh [10]: 40%
- %Inh [11]: 27%
- %Inh [12]: 0%
- %Inh [13]: 78%
- %Inh [14]: 30%
- %Inh [15]: 0%
- %Inh [16]: 3%
- %Inh [17]: 0%
- %Inh [18]: 0%
- %Inh [19]: 0%
- %Inh [20]: 0%

Structure (SMILES): CN1CCC(n2cnc(-c3ccc(F)cc3)c2-c2ccnc(NC3CCNCC3)n2)CC1 [SB-229482]
- %Inh [1]: 0%
- %Inh [2]: 6%
- %Inh [3]: 27%
- %Inh [4]: 0%
- %Inh [5]: 0%
- %Inh [6]: 18%
- %Inh [7]: 0%
- %Inh [8]: 0%
- %Inh [9]: 0%
- %Inh [10]: 0%
- %Inh [11]: 0%
- %Inh [12]: 0%
- %Inh [13]: 0%
- %Inh [14]: 11%
- %Inh [15]: 0%
- %Inh [16]: 32%
- %Inh [17]: 0%
- %Inh [18]: 38%
- %Inh [19]: 5%
- %Inh [20]: 0%

Structure (SMILES): C[C@H]1CC[C@@H](C(=O)Nc2ccccc2)CN1c1cc(-c2ccc3c(N)n[nH]c3c2)nc(N)n1 [GSK2283293]
- %Inh [1]: 0%
- %Inh [2]: 0%
- %Inh [3]: 0%
- %Inh [4]: 0%
- %Inh [5]: 0%
- %Inh [6]: 0%
- %Inh [7]: 3%
- %Inh [8]: 11%
- %Inh [9]: 0%
- %Inh [10]: 0%
- %Inh [11]: 11%
- %Inh [12]: 100%
- %Inh [13]: 17%
- %Inh [14]: 0%
- %Inh [15]: 0%
- %Inh [16]: 3%
- %Inh [17]: 0%
- %Inh [18]: 0%
- %Inh [19]: 0%
- %Inh [20]: 0%

Structure (SMILES): O=c1cc(N2CCOCC2)nc2n(Cc3cccc(Cl)c3)ccn12 [GSK2296823]
- %Inh [1]: 0%
- %Inh [2]: 5%
- %Inh [3]: 0%
- %Inh [4]: 8%
- %Inh [5]: 0%
- %Inh [6]: 0%
- %Inh [7]: 4%
- %Inh [8]: 13%
- %Inh [9]: 0%
- %Inh [10]: 0%
- %Inh [11]: 15%
- %Inh [12]: 0%
- %Inh [13]: 0%
- %Inh [14]: 12%
- %Inh [15]: 0%
- %Inh [16]: 15%
- %Inh [17]: 0%
- %Inh [18]: 0%
- %Inh [19]: 19%
- %Inh [20]: 0%

Structure (SMILES): COc1ccc(-c2oc3ncnc(N)c3c2-c2ccc(OC)cc2)cc1 [SB-589132]
- %Inh [1]: 2%
- %Inh [2]: 0%
- %Inh [3]: 53%
- %Inh [4]: 0%
- %Inh [5]: 0%
- %Inh [6]: 0%
- %Inh [7]: 0%
- %Inh [8]: 88%
- %Inh [9]: 0%
- %Inh [10]: 8%
- %Inh [11]: 29%
- %Inh [12]: 0%
- %Inh [13]: 0%
- %Inh [14]: 0%
- %Inh [15]: 25%
- %Inh [16]: 41%
- %Inh [17]: 23%
- %Inh [18]: 0%
- %Inh [19]: 0%
- %Inh [20]: 0%

Structure (SMILES): Cc1ccc(NC(=O)c2cccc(C#N)c2)cc1-c1ccc(C(=O)Nc2ccncc2)cc1 [GSK1398463]
- %Inh [1]: 0%
- %Inh [2]: 0%
- %Inh [3]: 17%
- %Inh [4]: 0%
- %Inh [5]: 10%
- %Inh [6]: 0%
- %Inh [7]: 0%
- %Inh [8]: 4%
- %Inh [9]: 31%
- %Inh [10]: 0%
- %Inh [11]: 0%
- %Inh [12]: 0%
- %Inh [13]: 0%
- %Inh [14]: 0%
- %Inh [15]: 0%
- %Inh [16]: 23%
- %Inh [17]: 0%
- %Inh [18]: 0%
- %Inh [19]: 24%
- %Inh [20]: 0%
